Each structure is given as a SMILES string. Results filed as inconclusive are left out. Values without a mark were called inactive. Calls come from the whole dose curve; as a rule, active = well fitted activation curve with a large enough effect; inconclusive = small, poorly fitted or top-dose-only effect; inactive = flat fitted curve, though single readings scatter.

This note sets out measurements from PubChem BioAssay AID720517 (National Center for Advancing Translational Sciences (NCATS), 2013).

The nature of the assay: qHTS for Inhibitors of Cell Surface uPA Generation: FP59 Counterscreen for Cherry-picked Compounds. Note: 0% is about no effect. Particulars: FP59 anthrax toxin cytotoxicity counterscreen, cells; series mostly up to 115 µM; activity (protection from FP59): at the top concentration.
On to `COCc1cc(C)nc2sc(C(=O)Nc3nccs3)c(N)c12`, for which the “activity (protection from FP59)” value was -0.377%.

With `O=C(COc1cccc2ccccc12)NNC(=O)c1cnccn1`, the “activity (protection from FP59)” value was -0.155%.

Consider `Cc1nn(CC(=O)OCC(=O)NC(C)c2ccccc2)c(C)c1[N+](=O)[O-]` (configuration not stated), for which the “activity (protection from FP59)” value is 0.0139%.

Turning to `C=CCOC(=O)C1=C[C@H](c2ccc(C(F)(F)F)cc2)[C@@H](CCCO)[C@H](OCC)O1`, the “activity (protection from FP59)” value is 1.86%.

With `CCCc1nc2c(=O)n(C)c(=O)[nH]c2n1CCC`, the “activity (protection from FP59)” value is -1.11%.

Regarding `Cc1nn(-c2ccc(F)cc2)c(C)c1NS(=O)(=O)c1ccc(Cl)cc1`, the “activity (protection from FP59)” value is -0.621%.

Take `Cn1c(SCC(=O)NNC(=O)c2ccc(Br)cc2)nnc1-c1cccnc1`: the “activity (protection from FP59)” value was -1.37%.

Take `CCOc1ccc(N(CC(=O)Nc2ccc(CC)cc2)S(=O)(=O)c2c(C)[nH]c(=O)[nH]c2=O)cc1`: the “activity (protection from FP59)” value was -1.42%.

Take `COc1ccc(C)cc1NC(=O)CSCc1cc(=O)n2c(C)csc2n1`: the “activity (protection from FP59)” value is -1.12%.

For `O=[N+]([O-])c1ccc(-c2cn3c(n2)SCC3)cc1`, the “activity (protection from FP59)” value is -1.08%.

Regarding `CSCC[C@H](NC(=O)[C@H](Cc1ccccc1)n1c(=O)[nH]c2ccccc2c1=O)C(=O)N1CCC[C@@H]1C(=O)O`, the “activity (protection from FP59)” value is -1.24%.

Take `CSc1nc(N)nc2c1ncn2CC(=O)NCC1CCCO1` (configuration not stated): the “activity (protection from FP59)” value is -0.117%.

With `O=C(COc1cc2oc(=O)cc(-c3ccccc3)c2cc1Cl)NC(Cc1c[nH]c2ccc(O)cc12)C(=O)O` (configuration not stated), the “activity (protection from FP59)” value is -1.31%.

Take `COc1ccc(-n2nnnc2SCC(=O)Nc2nnc(C)s2)cc1`: the “activity (protection from FP59)” value was -1.43%.

As to `CC1CC(C)(C)Nc2ccc(N=O)cc21` (configuration not stated), the “activity (protection from FP59)” value is -1.58%.

Consider `CC1CCC(NC(=O)c2nn(C)c3c2CS(=O)(=O)c2ccccc2-3)CC1` (configuration not stated), for which the “activity (protection from FP59)” value is -1.25%.

Consider `Cc1ccc(C(=O)COc2cc(O)c3c(=O)cc(-c4ccccc4)oc3c2)cc1`, for which the “activity (protection from FP59)” value is -1.17%.
